Source: PubChem BioAssay (NCATS)
“And” between values parts separate entries of the source, which are not always exact repeats. Identical values can stand only once. Records with an inconclusive call do not appear. Where a structure was tested more than once in an assay, its records may differ in their call. The source made the active and inactive calls. Unless noted, calls follow the shape of the dose curve; as a rule, active = well fitted curve in the direction sought with a large enough effect; inconclusive = small, poorly fitted or top-dose-only effect, or another doubt; inactive = no such curve, though single readings can be large; an effect the other way counts as inactive or inconclusive.

Experiments:
[1] = qHTS for Inhibitors of Plasmodium falciparum (DD2) proliferation (AID 504314);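 also: parasite DNA measured by SYBR Green fluorescence after red cell lysis; plate controls were DMSO vehicle for no effect and artemisinin wells for full effect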
Procedure, shortened: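 Quantitative HTS growth inhibition: SYBR Green I binding to parasite DNA after 72 h drug exposure of infected erythrocytes (0.3% parasitemia, 2.5% hematocrit). Signals normalized per plate to inhibitor and vehicle wells.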

[2] = qHTS for Inhibitors of Plasmodium falciparum (GB4) proliferation (AID 504315); also: nearly all actives have a fitted effect of over 50% in size; also: potency is read from the fitted curve at half-maximal effect
Procedure, shortened: (§1)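 Erythrocytes infected with P. falciparum line (0.3% parasitemia, 2.5% hematocrit final) incubated with compounds 72 h at 37 °C, 5% CO2; SYBR Green lysis buffer added, fluorescence read next day. Normalized to 0.29 uM artemisinin and DMSO.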

[3] = qHTS for Inhibitors of Plasmodium falciparum (7G8) proliferation (AID 504316); also: nearly all actives have a fitted effect of over 65% in size; also: potency is read from the fitted curve at half-maximal effect
Procedure, shortened: as §1

[4] = qHTS for Inhibitors of Plasmodium falciparum (HB3) proliferation (AID 504318); also: nearly all actives have a fitted effect of over 60% in size; also: potency is read from the fitted curve at half-maximal effect
Procedure, shortened: as §1

[5] = qHTS for Inhibitors of Plasmodium falciparum (CP250) proliferation (AID 504320);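 also: plate controls were DMSO vehicle for no effect and 0.29 µM artemisinin control for full effect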
Procedure, shortened: as §1

[6] = target: Atrial natriuretic peptide receptor 1 (Homo sapiens) (UniProt P16066); assay: Natriuretic polypeptide receptor (hNpr1) antagonism - Pilot CMLD screen (AID 1347052; calls by dose curve;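 also: HEK293 cells with hNpr1 stimulated by hNppA peptide at 0.1 nM; cGMP level read as GloSensor luciferase luminescence after agonist stimulation; series mostly up to about 9.2 µM; % is scaled to controls: 0 for no effect and ±100 for the full control effect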)
Chain of Atrial natriuretic peptide receptor 1 (Homo sapiens) (P16066 whole entry, looked up): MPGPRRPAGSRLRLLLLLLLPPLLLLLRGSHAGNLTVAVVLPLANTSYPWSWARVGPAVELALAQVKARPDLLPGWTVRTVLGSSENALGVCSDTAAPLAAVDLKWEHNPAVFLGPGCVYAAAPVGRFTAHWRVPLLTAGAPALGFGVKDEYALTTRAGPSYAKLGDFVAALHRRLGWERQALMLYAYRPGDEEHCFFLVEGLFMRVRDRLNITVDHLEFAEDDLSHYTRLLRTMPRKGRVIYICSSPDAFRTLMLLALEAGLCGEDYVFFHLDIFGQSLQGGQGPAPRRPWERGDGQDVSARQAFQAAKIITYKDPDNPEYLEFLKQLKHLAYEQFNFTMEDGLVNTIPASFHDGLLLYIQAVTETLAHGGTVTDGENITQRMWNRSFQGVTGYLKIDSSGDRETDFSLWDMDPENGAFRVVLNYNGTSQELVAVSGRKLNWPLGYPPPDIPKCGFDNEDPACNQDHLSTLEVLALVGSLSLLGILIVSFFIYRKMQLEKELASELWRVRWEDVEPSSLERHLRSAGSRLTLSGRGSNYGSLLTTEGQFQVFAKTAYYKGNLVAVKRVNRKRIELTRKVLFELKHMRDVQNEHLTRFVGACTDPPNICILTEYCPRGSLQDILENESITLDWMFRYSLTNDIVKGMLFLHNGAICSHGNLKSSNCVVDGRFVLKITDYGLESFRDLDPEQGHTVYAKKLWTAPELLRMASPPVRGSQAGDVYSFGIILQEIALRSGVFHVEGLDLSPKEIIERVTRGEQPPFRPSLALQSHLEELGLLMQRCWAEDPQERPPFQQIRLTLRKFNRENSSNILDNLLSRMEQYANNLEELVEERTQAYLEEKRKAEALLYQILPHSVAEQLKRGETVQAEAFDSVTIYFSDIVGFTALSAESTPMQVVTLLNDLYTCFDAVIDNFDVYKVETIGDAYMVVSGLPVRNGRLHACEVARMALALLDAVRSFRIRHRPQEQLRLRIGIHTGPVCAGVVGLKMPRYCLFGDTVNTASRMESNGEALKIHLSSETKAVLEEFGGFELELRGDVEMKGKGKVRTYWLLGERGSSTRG

OC[C@H]1O[C@H](C#Cc2ccccc2)C=C[C@H]1O
inactive: Potency [1] | Potency [2] | Potency [3] | Potency [4] | Potency [5] | Potency [6]

C=C(C)CCCN1C=C(C(C)=O)C(c2ccccc2)NC1=O (stereo not given)
inactive: Potency [1] | Potency [2] | Potency [3] | Potency [4] | Potency [5] | Potency [6]

CN1c2ccccc2[C@@]2(O)C(=O)[C@@]1(C)[C@@H]1CCC=C[C@H]12
inactive: Potency [1] | Potency [2] | Potency [3] | Potency [4] | Potency [5] | Potency [6]

Cc1ccc([S+](=O)([O-])N(c2ccccc2)[S+](=O)([O-])C(F)(F)F)cc1
inactive: Potency [1] | Potency [2] | Potency [3] | Potency [4] | Potency [5] | Potency [6]

COc1ccc(-c2nc(-c3ccccc3)oc2Nc2c(C)cccc2C)cc1
inactive: Potency [1] | Potency [2] | Potency [3] | Potency [4] | Potency [5] | Potency [6]

C[C@@H]1C=CCC(=O)OC[C@H](C)C(=O)OC[C@H]2O[C@H]1C=C[C@H]2O
inactive: Potency [1] | Potency [2] | Potency [3] | Potency [4] | Potency [5] | Potency [6]

COC(=O)[C@H](COC(C)(C)C)NC(=O)O[C@@H]1C(=O)c2ccc(OC)cc2O[C@H]1c1ccc2c(c1)OCO2
inactive: Potency [1] | Potency [2] | Potency [3] | Potency [4] | Potency [5] | Potency [6]

COC(=O)NC(c1ccc2c(c1)OCO2)C(C(=O)OC)C(=O)OC (stereo not given)
inactive: Potency [1] | Potency [2] | Potency [3] | Potency [4] | Potency [5] | Potency [6]

C=CCN1c2ccccc2[C@]23C[C@@H](C(=O)OC)N(C(=O)OCC)C2=NC(C(=O)OC)=C(C(=O)OC)[C@H]13
inactive: Potency [1] | Potency [2] | Potency [3] | Potency [4] | Potency [5] | Potency [6]

COc1cccc([C@H]2Oc3ccc(OC)cc3C(=NOC[C@@H](C)[C@H](OCc3ccccc3)C(C)C)[C@H]2O)c1
inactive: Potency [1] | Potency [2] | Potency [3] | Potency [4] | Potency [5] | Potency [6]

O=C1NC[C@H](c2ccccc2)N1
inactive: Potency [1] | Potency [2] | Potency [3] | Potency [4] | Potency [5] | Potency [6]

Cc1cccc(C)c1Nc1oc(-c2ccccc2)nc1C(C)(C)C
inactive: Potency [1] | Potency [2] | Potency [3] | Potency [4] | Potency [5] | Potency [6]

CC1(OC(=O)c2cccs2)C(=O)C=C2C=C3CCCN3C=C2C1=O (stereo not given)
inactive: activity, negative = inhibition [1] -0.249% [at 1.12 µM] | Potency [2] | Potency [3] | Potency [4] | Potency [5] | Potency [6]

COC(=O)N[C@@H](c1ccco1)C(C(C)=O)C(=O)OC (stereo not given in full)
inactive: Potency [1] | Potency [2] | Potency [3] | Potency [4] | Potency [5] | Potency [6]

C=CCNC(=O)N1C2=NC(C(=O)OC)=C(C(=O)OC)[C@@H]3N(C)c4ccccc4[C@]23C[C@H]1CO
inactive and 2.94 µM (active): Potency [4]
inactive: Potency [1] | Potency [5] | Potency [6]
inactive and 1.69 µM (active): Potency [3]
inactive and 1.9 µM (active): Potency [2]

COC(=O)C[C@H]1c2ccccc2[C@@H]2C(=C[C@@H](C)[C@H]3C(=O)N(c4ccccc4)C(=O)[C@H]32)N1C(=O)OC
inactive: Potency [1] | Potency [2] | Potency [3] | Potency [4] | Potency [5] | Potency [6]

COC(=O)N[C@@H](c1cccc(C)c1)[C@]1(C(=O)OC)CCCC1=O
inactive: Potency [1] | Potency [2] | Potency [3] | Potency [4] | Potency [5] | Potency [6]

COC(=O)[C@@]1(C=C2c3ccc(F)cc3[C@@H](OC)[C@@H]2C)[C@@H]2OCCC[C@@H]21
inactive: Potency [1] | Potency [2] | Potency [3] | Potency [4] | Potency [5] | Potency [6]

CCCCCCCC=CC1=CC2(C)CC1(C)C(CCCCCCC)CC2=O (stereo not given)
inactive: Potency [1] | Potency [2] | Potency [3] | Potency [4] | Potency [5] | Potency [6]

CC(=O)OC[C@H]1O[C@H](c2ccc(C(C)=O)cc2)C=C[C@H]1OC(C)=O
inactive: Potency [1] | Potency [2] | Potency [3] | Potency [4] | Potency [5] | Potency [6]

COc1cccc(CO[C@H]2C=C[C@@H](c3ccccc3)O[C@H]2CN=[N+]=[N-])c1
inactive: Potency [1] | Potency [2] | Potency [3] | Potency [4] | Potency [5] | Potency [6]

CCOC(=O)NN=C1C[C@@H](O)[C@@H](O)[C@@H]2[C@H]3C(=O)N(Cc4ccccc4)C(=O)[C@@H]3CC[C@@H]12
inactive: Potency [1] | Potency [2] | Potency [3] | Potency [4] | Potency [5] | Potency [6]

CCN1C(=NCCc2cccnc2)N[C@H](CCc2ccccc2)[C@H](C(=O)OC)[C@H]1C
inactive: Potency [1] | Potency [2] | Potency [3] | Potency [4] | Potency [5] | Potency [6]

O=C1[C@H]2[C@@H]3[C@@H](O)[C@H](O)CC(=NOCc4ccccc4)[C@@H]3CC[C@H]2C(=O)N1C[C@@H]1CCCO1
inactive: Potency [1] | Potency [2] | Potency [3] | Potency [4] | Potency [5] | Potency [6]

COC(=O)CC1c2ccccc2C(Cc2ccc(OC)cc2)C(C)N1C(=O)OC (stereo not given)
inactive: Potency [1] | Potency [2] | Potency [3] | Potency [4] | Potency [5] | Potency [6]

COC(=O)CC=C[C@@H](C)[C@@H](Cc1ccccc1Br)OC
inactive: Potency [1] | Potency [2] | Potency [3] | Potency [4] | Potency [5] | Potency [6]

O=c1n(-c2ccccc2)c(=O)n2n1CC[C@@H]1C(=NOC[C@@H](O)COCc3ccco3)[C@H]3O[C@H]3[C@@H](O)[C@H]12
inactive: Potency [1] | Potency [2] | Potency [3] | Potency [4] | Potency [5] | Potency [6]

COC(=O)C1=C(C(=O)OC)[C@@H]2N(C)c3ccccc3[C@@]23C[C@@H](C(=O)OC)N(C(=O)NC(C)(C)C)C3=N1
inactive: Potency [1] | Potency [2] | Potency [3] | Potency [4] | Potency [5] | Potency [6]

CCN1C(=O)[C@@H]2[C@H]3[C@H](O)[C@H](O)CC(=NO[C@@H]4O[C@H](COC(C)=O)[C@@H](OC(C)=O)[C@H](OC(C)=O)[C@@H]4OC(C)=O)[C@@H]3CC[C@H]2C1=O
inactive: Potency [1] | Potency [2] | Potency [3] | Potency [4] | Potency [5] | Potency [6]

C=CCOC(=O)N[C@H](C(C(=O)OC)=C(C)NCc1ccccc1)c1ccc2c(c1)OCO2
inactive: Potency [1] | Potency [2] | Potency [3] | Potency [4] | Potency [5] | Potency [6]

COC(=O)[C@@H](NC(=O)O[C@@H]1C(=O)c2cc(Br)ccc2O[C@H]1c1cccc(OC)c1)C(C)C
inactive: Potency [1] | Potency [2] | Potency [3] | Potency [4] | Potency [5] | Potency [6]

COC(=O)c1ccc(CN2C(=O)[C@]3(OCCC=C[C@@H]3C)c3c(Br)cccc32)cc1
inactive: Potency [1] | Potency [2] | Potency [3] | Potency [4] | Potency [5] | Potency [6]

C=C(C[C@]1(C(=O)OC)C[C@]2(CC=C(C)C)C(=O)C(C(=O)CC(C)C)=C(O)[C@@](CC=C(C)C)(C1)C2=O)C(=O)OC
inactive: Potency [1] | Potency [2] | Potency [3] | Potency [4] | Potency [5] | Potency [6]

COC(=O)C1=C(C(=O)OC)[C@@H]2Nc3ccccc3[C@@]23C[C@@H](C(=O)OC)N(C(=O)NCCBr)C3=N1
inactive: Potency [1] | Potency [2] | Potency [4] | Potency [5] | Potency [6]
active: Potency [3] 1.9 µM

COc1ccc2c(c1)O[C@@H](c1cccc(C(F)(F)F)c1)[C@H](O)C2=O
inactive: Potency [1] | Potency [2] | Potency [3] | Potency [4] | Potency [5] | Potency [6]

C[C@@H](ON=C1[C@H]2CCn3c(=O)n(-c4ccccc4)c(=O)n3[C@@H]2[C@H](O)[C@@H]2O[C@H]12)c1cn([C@H](CO)Cc2ccccc2)nn1
inactive: Potency [1] | Potency [2] | Potency [3] | Potency [4] | Potency [5] | Potency [6]

CCN1C(=O)NC(c2ccccc2)C(C(=O)OC)=C1C (stereo not given)
inactive: Potency [1] | Potency [2] | Potency [3] | Potency [4] | Potency [5] | Potency [6]

COc1ccc2c(c1)O[C@H](c1ccc3c(c1)OCO3)[C@@H](OC(=O)Nc1cc(OC)c(OC)c(OC)c1)C2=O
inactive: Potency [1] | Potency [2] | Potency [3] | Potency [4] | Potency [5] | Potency [6]

CC1(OC(=O)CCc2ccccc2)C(=O)C=C2C=C(c3ccsc3)OC=C2C1=O (stereo not given)
inactive: Potency [1] | Potency [2] | Potency [3] | Potency [4] | Potency [5] | Potency [6]

CC(=O)OC[C@H]1O[C@@H](ON=C[C@@H](C)[C@H](OCc2ccccc2)C(C)C)[C@@H](OC(C)=O)[C@@H](OC(C)=O)[C@@H]1OC(C)=O
inactive: Potency [1] | Potency [2] | Potency [3] | Potency [4] | Potency [5] | Potency [6]

COC(=O)[C@H]1O[C@@H](c2c(OC)c(OC)c(C)c(OC)c2OC)[C@H](C)[C@@H](O)[C@@H]1C
inactive: Potency [1] | Potency [2] | Potency [3] | Potency [4] | Potency [5] | Potency [6]

C=CCOC(=O)C(C(C)=O)[C@@H](NC(=O)OC)c1cccc(F)c1 (stereo not given in full)
inactive: Potency [1] | Potency [2] | Potency [3] | Potency [4] | Potency [5] | Potency [6]

C=CC[C@@H]1C=C[C@@H](OC(=O)OCC)[C@@H](COC(=O)OCC)O1
inactive: Potency [1] | Potency [2] | Potency [3] | Potency [4] | Potency [5] | Potency [6]

CC(C)CON=C1C[C@@H](O)[C@@H](O)[C@@H]2[C@H]3C(=O)N(Cc4ccc5c(c4)OCO5)C(=O)[C@@H]3CC[C@H]12
inactive: Potency [1] | Potency [2] | Potency [3] | Potency [4] | Potency [5] | Potency [6]

COC(=O)CC=C1c2ccc(F)cc2[C@@H](OC)[C@@H]1C
inactive: Potency [1] | Potency [2] | Potency [3] | Potency [4] | Potency [5] | Potency [6]

C[C@@H]1C(c2ccccc2)CC(=O)C(=O)C[C@@H]1C(=O)N1CCCC1 (stereo not given in full)
inactive: Potency [1] | Potency [2] | Potency [3] | Potency [4] | Potency [5] | Potency [6]

C[C@H]1[C@H](O)[C@@H](N=[N+]=[N-])CCO[C@H]1c1ccccc1
inactive: Potency [1] | Potency [2] | Potency [3] | Potency [4] | Potency [5] | Potency [6]

CC(=O)OC[C@H]1O[C@H](CC=NO[C@@H](C)c2cc(-c3c(C)cc(C)cc3C)no2)C=C[C@@H]1OC(C)=O
inactive: Potency [1] | Potency [2] | Potency [3] | Potency [4] | Potency [5] | Potency [6]

COc1ccc2c(c1)[C@@]1(OCCC=C[C@@H]1C)C(=O)N2CC1CC1
inactive: Potency [1] | Potency [2] | Potency [3] | Potency [4] | Potency [5] | Potency [6]

COc1ccc([C@]23Cc4cc(OC)c(OC)cc4[C@H](O2)C2=C(CC4(CCCCC4)OC2=O)O3)cc1
inactive: Potency [1] | Potency [2] | Potency [3] | Potency [4] | Potency [5] | Potency [6]
